Assay outcomes from PubChem.
NTMT1 inh: Primary qHTS for Inhibitors of N-terminal methyltransferase 1 (NTMT1): MTaseGlo Assay | AID 1645870, 2021 | NTMT1 MTase-Glo SAH luminescence, purified enzyme | N-terminal Xaa-Pro-Lys N-methyltransferase 1 (Homo sapiens), Q9BV86 | actives 2.5% (n = 59,000) | Potency, µM (series often up to 114 µM), for the others: at the top dose activity change, negative = inhibition, hits mostly inhibitors;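 note: potency is the fitted concentration of half-maximal effect; plate controls were DMSO vehicle for no effect and no enzyme for full effect; nearly all actives have a fitted effect of over 65% in size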
Target sequence (Q9BV86 whole entry, looked up): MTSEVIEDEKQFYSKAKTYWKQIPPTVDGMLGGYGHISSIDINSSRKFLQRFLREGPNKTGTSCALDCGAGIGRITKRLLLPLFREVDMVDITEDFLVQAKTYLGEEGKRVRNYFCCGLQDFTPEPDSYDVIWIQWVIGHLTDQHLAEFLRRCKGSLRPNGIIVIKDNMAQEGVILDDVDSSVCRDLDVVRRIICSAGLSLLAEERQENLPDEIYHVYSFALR
DYRK1A inh-1: Assay for Inhibitors of Dual-Specificity Tyrosine-(Y)-Phosphorylation Regulated Kinase 1A (Kinase-Glo assay). AID 2705, 2010. shares compounds with NTMT1 inh. actives 80% (n = 100). Potency, µM (top dose mostly 76.9 µM), without a hit: at the top dose activity change, negative = inhibition, most hits filed as inhibitors. recombinant DYRK1A, Kinase-Glo ATP depletion luminescence
CLK4 RBC: Kinase Inhibition Study on Inhibitors of CDC-like Kinase 4 (Reaction Biology data): SAR round 2. shares compounds with NTMT1 inh. Reaction Biology kinase assay, 10 uM ATP. Potency, µM, actives largely listed as inhibitors. actives 100% (n = 65). AID 504421, 2011; calls by dose curve
DYRK1A inh-2: Kinase Inhibition Study on Inhibitors of Dyrk1a (Reaction Biology data). shares compounds with NTMT1 inh. Reaction Biology kinase assay, 10 uM ATP. actives 90% (n = 65). Potency, µM, most hits filed as inhibitors;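 active = compounds that showed inhibition of Dyrk1a and received a fitted potency; inactive = compounds that showed no inhibition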
CLK2 inh: Kinase Inhibition Study on Inhibitors of CDC-like Kinase 2 (Reaction Biology data) | actives 90% (n = 65) | Reaction Biology kinase assay, 10 uM ATP | AID 504427, 2011 | Potency, µM, most hits filed as inhibitors | shares compounds with NTMT1 inh;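 active = compound that inhibits Clk2 kinase in the dose series, with an IC50 potency reported; inactive = no inhibition seen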
CLK3 inh: Kinase Inhibition Study on Inhibitors of CDC-like Kinase 3 (Reaction Biology data); shares compounds with NTMT1 inh; recombinant CLK3 kinase assay, 10 uM ATP; Potency, µM, most hits filed as inhibitors; actives 40% (n = 65); AID 504428, 2011;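 active = compounds that inhibited Clk3 enough in the ten-dose series to give a half-maximal potency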
DYRK1B RBC: Kinase Inhibition Study on Inhibitors of Dyrk1b (Reaction Biology data). shares compounds with NTMT1 inh. Recombinant Dyrk1b kinase assay, 10 uM ATP. Potency, µM, actives largely listed as inhibitors. actives 80% (n = 65);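 active = compounds whose dose response shows an inhibitor phenotype against the kinase Dyrk1b; inactive = compounds showing no inhibitor phenotype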
CLK1 inh: Kinase Inhibition Study on Inhibitors of CDC-like Kinase 1 (Reaction Biology data). AID 504430, 2011. actives 90% (n = 65). Potency, µM, usual class: inhibitors. recombinant Clk1 kinase assay, 10 uM ATP. shares compounds with NTMT1 inh;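 active = compounds that block the splicing kinase Clk1 enough to give a fitted half-inhibition concentration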
* marks the source's active call; other numbers are inactive results; [ ] = remark or other dose. The sample as a whole holds a higher share of hits than the screen did. Unless noted, calls come from the whole dose curve; as a rule, active = well fitted inhibition curve with a large enough effect; inconclusive = small, poorly fitted or top-dose-only effect; inactive = flat fitted curve, though single readings scatter.

Cc1noc(C)c1-c1ccc2ncnc(NCc3ccccc3F)c2c1 was read as NTMT1 inh -15.5%.
For c1nc(NCC2CCOC2)c2cc(-c3ccc4c(c3)OCO4)ccc2n1 (stereo not drawn) the results were NTMT1 inh 25.1µM* and DYRK1A inh-1 0.0923µM*.
Cc1cccc(-c2ccc3ncnc(NCc4cc(C)cs4)c3c2)c1 was read as NTMT1 inh -1.7%.
Screening c1csc(CNc2ncnc3ccc(-c4ccoc4)cc23)c1 returned NTMT1 inh inconclusive and DYRK1A inh-1 1.46µM*.
Screening Cc1csc(CNc2ncnc3ccc(-c4ccc5c(ccn5C)c4)cc23)c1 returned NTMT1 inh -3.1%.
`COc1cc2c(NC3CCN(C(C)C)CC3)nc(N3CCC(F)(F)CC3)nc2cc1OCCCN1CCCC1` gave NTMT1 inh -23.9%[57.5 µM].
For CCCN(Cc1cccs1)c1ncnc2ccc(-c3ccc4c(c3)OCO4)cc12 the results were NTMT1 inh inconclusive and DYRK1A inh-1 0.823µM*.
Cn1cnc(CCNc2ncnc3ccc(-c4ccc5c(c4)OCO5)cc23)c1 was read as NTMT1 inh 12.0% and DYRK1A inh-1 1.46µM*.
`Cc1ccc(CNc2ncnc3ccc(-c4ccc5c(c4)OCO5)cc23)s1` gave NTMT1 inh -0.1%[57.5 µM], DYRK1A inh-1 0.519µM*, CLK4 RBC 0.117*, DYRK1A inh-2 1.16µM*, CLK2 inh 15µM*, CLK3 inh inactive, DYRK1B RBC 15µM* and CLK1 inh 0.888µM*.
Screening Cc1ccc(C(=O)[C@H]2CC[C@@H](C(=O)Nc3ccc(S(=O)(=O)Nc4nccs4)cc3)C2)cc1C returned NTMT1 inh 3.4%.
Screening COc1ccc(C2Nc3ccccc3C(=O)N2Cc2ccccc2OC)cc1COc1c(C)cc(NC(C)=O)cc1C (stereo not drawn) returned NTMT1 inh 10.1%.
`Cc1ccsc1CNc1ncnc2ccc(-c3ccc4c(c3)OCO4)cc12` gave NTMT1 inh -12.3%, DYRK1A inh-1 0.0823µM*, CLK4 RBC 0.035*, DYRK1A inh-2 0.035µM*, CLK2 inh 2.16µM*, CLK3 inh 6.55µM*, DYRK1B RBC 0.506µM* and CLK1 inh 0.069µM*.
For Cc1cccc(CNc2ncnc3ccc(-c4cccc(Cl)c4)cc23)c1 the results were NTMT1 inh 5.9%.
For Cc1occc1CNc1ncnc2ccc(-c3ccc4c(c3)OCO4)cc12 the results were NTMT1 inh inconclusive, DYRK1A inh-1 0.0923µM*, CLK4 RBC 0.047*, DYRK1A inh-2 0.057µM*, CLK2 inh 2.73µM*, CLK3 inh 6.45µM*, DYRK1B RBC 0.431µM* and CLK1 inh 0.086µM*.
